# Laboratory results from PubChem BioAssay.
# Inconclusive results are not listed. Activity calls are given as the source filed them. Unless noted, the limit is not given here; nearly all actives have AC50 up to about 27 µM.
# Experiment: viability loss in pontine glioma line – cell-based, SU-DIPG-XVII, MIPE5.0, CellTiter-Glo, qHTS, dose response (AID 1347060; cut-off not given, nearly all actives have AC50 up to about 26 µM;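 as to AC50: cells exposed to compound for 48 hours before viability readout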)
# Details: CellTiter-Glo ATP luminescence
SMILES,AC50,outcome
O=C(NC1CCNCC1)c1[nH]ncc1NC(=O)c1c(Cl)cccc1Cl,6.61 µM (active),
CN(C)CCN1C(=O)c2cccc3cc(N)cc(c23)C1=O,20.9 µM (active),
CC(C)C[C@H](NC(=O)CNC(=O)c1cc(Cl)ccc1Cl)B1OC(=O)CC(CC(=O)O)(C(=O)O)O1 (some centres undefined),0.209 µM (active),
NCC(=O)Nc1ccc(-n2nc(C(F)(F)F)cc2-c2ccc3c(ccc4ccccc43)c2)cc1,23.5 µM (active),
CC(C)(C)c1cc(C(C)(C)C)c(NC(=O)c2c[nH]c3ccccc3c2=O)cc1O,11.8 µM (active),
CCCCCCCCCCCC(CC1OC(=O)C1CCCCCC)OC(=O)C(CC(C)C)NC=O (centres undefined),,inactive

# Experiment: viability loss in pontine glioma line – cell-based, JHH-DIPG-1, MIPE4.0, CellTiter-Glo, qHTS, dose response (AID 1347062);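 as to AC50: cells exposed to compound for two days before readout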
# Details: JHH-DIPG-1 viability, CellTiter-Glo ATP luminescence
SMILES,AC50,outcome
CN(C)CCCN=c1c2ccccc2n(C)c2[nH]c(=O)n(C)c(=O)c12,8.33 µM (active),
C[C@@H]1COC(Nc2ccc3ncnc(Nc4ccc(OCc5nccs5)c(Cl)c4)c3c2)=N1,18.7 µM (active),
Cc1ccc2nc(NCCN)c3ncc(C)n3c2c1,2.35 µM (active),
CC(C)c1cnn2c(NCc3ccccc3)cc(NCCCCCCN)nc12,20.9 µM (active),
COC[C@H](NC(=O)c1cnc(C)s1)C(=O)N[C@@H](COC)C(=O)N[C@@H](Cc1ccccc1)C(=O)[C@@]1(C)CO1,0.148 µM (active),
CCN(CC)CCCCNc1nc2cc(Cl)c(Cl)cc2nc1-c1ccc(-c2cccs2)s1,7.43 µM (active),
O=C(c1ccc(/C=C/c2n[nH]c3ccccc23)cc1)N1CCNCC1,23.5 µM (active),
CCOC(=O)[C@H]1O[C@@H]1C(=O)N[C@@H](CC(C)C)C(=O)NCCC(C)C,,inactive
